Compound activity (PubChem BioAssay)
Glyco luc inh = N-linked glycosylation inhibition; D54 ERlucT glycosylation luciferase reporter, 24 h; percent of 100 nM tunicamycin response; reporter increase, % at 12.5 µM; actives 0.23% (n = 360,000); AID 588692;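 active means mean luciferase reporter signal, scaled so untreated is 0 and the glycosylation-blocking control 100, at or above a set limit in every replicate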;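 further: luciferase carries N-glycosylation sites so blocking glycosylation raises the light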
aDG glyco act = alpha-DG glycosylation activation | Pro5-aDG cells, alpha-DG glycosylation AlphaScreen (IIH6); 0% Pro5, 100% B10-LARGE cell signal | activation, % at 10 µM | actives 0.22% (n = 360,000);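 active means activation of at least 8% versus controls, or a plate z-score of at least 8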;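 further: Pro5 are CHO cells carrying HIG-tagged alpha-DG that lacks glycosylation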
Cardio protect = modulators protecting cardiomyocytes from myocardial damage; H9c2 cardiomyocytes, H2O2 injury protection, ATPLite, 2 h; protection from H2O2 cell death, % at 20 µM; actives 0.63% (n = 360,000);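 active means compounds giving at least 50% protection of heart cells from peroxide-induced death in the single-dose screen, raw or plate-pattern-corrected value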
Vif inh = inhibitors of HIV Vif; actives 0.35% (n = 340,000); HEK293T cells, Vif self-association by quenched fluorescence, imaging, 24 h; AID 602346; inhibition, % at 7.49 µM; in the data active means inhibition above about 50%, passing the limit was not always enough
ARNT TACC3 PPI = disruptors of human ARNT/TACC3 interaction; Q9Y6A5; AlphaScreen His-ARNT PAS-B/GST-TACC3 binding, luminescence; TACC3 fragment carries E629A point mutation; inhibition, % at 9.99 µM; actives 0.66% (n = 390,000); AID 623870;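 active means mean inhibition of replicates at least 50% and at least half of replicates each reaching 50%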
ARNT Alpha ctr-1 = counter-screen for ARNT/TACC3 inhibitors: AlphaScreen artifacts; shares compounds with ARNT TACC3 PPI; His-ARNT PASB-GST AlphaScreen artifact counter-screen, luminescence; AC50, µM (top dose mostly 68 µM); actives 50% (n = 1,200); AID 651705;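 active means every separate test run was called active for a drop in luminescence, with AC50 within twice the top valid dose, actives reach about 71 µM in these data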
ARNT Alpha ctr-2 = counter-screen for ARNT-TACC3 inhibitors: AlphaScreen artifacts | shares compounds with ARNT TACC3 PPI | Dual-tagged His-ARNT PASB-GST AlphaScreen artifact counter-screen | AC50, µM | actives 70% (n = 45);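 active means luminescence drop, with half-maximal potency fitted within twice the sample's top valid dose, cut at about 70 µM in these data; inactive means the rest, including signal moving the wrong way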
aDG conf = alpha-DG glycosylation activation, confirmation; shares compounds with aDG glyco act; Pro5-aDG cells, IIH6 AlphaLISA; scaled to LARGE-overexpressing B10 cells as 100%; activation, % at 10 µM (by protocol); actives 17% (n = 600);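 active means activation of at least 7% in one or more replicates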;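 further: cells exposed to compound for two days before detection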
Hits are given with their value; – = inactive; · = not tested or not shown; + = active, no number. An excerpt weighted towards active compounds, which were near 1.7% of everything screened.

SMILES	Glyco luc inh	aDG glyco act	Cardio protect	Vif inh	ARNT TACC3 PPI	ARNT Alpha ctr-1	others
O=C(CSC1=NNC(c2ccccn2)S1)Nc1ccccc1 (configuration not stated)	–	–	–	–	58	6.4µM
C[C@H](CO)N1C[C@H](C)[C@@H](CN(C)Cc2ccncc2)Oc2cc(C3=CCCC3)ccc2S1(=O)=O	·	·	·	·	–	·
N#Cc1cc2ccc(N3CCOCC3)cc2cc1C#N	–	6.8	–	–	29	–	aDG conf=–
CO[C@@H]1CN(C)C(=O)c2ccc(NC(=O)c3ccccn3)cc2OC[C@@H](C)N(Cc2ccccn2)C[C@H]1C	·	·	·	·	95	20µM
C[C@H]1CN([C@@H](C)CO)S(=O)(=O)c2ccc(C#CC3CC3)cc2O[C@@H]1CN(C)C(=O)c1cnccn1	·	·	·	·	–	·
COc1ccc(-c2cnc3c(c2)C(=O)N([C@H](C)CO)C[C@@H](C)[C@H](CN(C)Cc2cccnc2)O3)cc1	·	·	·	·	108	–
COC(=O)Nc1ccc2c(c1)ncn2C1CCCCC1	–	–	–	–	–	·
O=C(NCC(F)(F)F)[C@H]1[C@H](CO)[C@H]2Cn3c(cccc3=O)[C@@H]1N2C(=O)C1CC1	·	·	·	·	–	·
Cc1cc(C)c(C(N)=O)c(Nc2cccc3ccccc23)n1	–	5.7	–	–	68	–	aDG conf=–
CCN(CC)c1ccc(Nc2nc(N3CCOCC3)c3ccccc3n2)cc1	–	–	–	–	55	5.7µM
CCNC(=O)C(=O)N/N=C/c1cc([N+](=O)[O-])ccc1O	–	–	–	–	61	25µM
C[C@@H]1CN([C@@H](C)CO)C(=O)c2cc(NC(=O)C3CCCCC3)ccc2O[C@@H](C)CCCCO[C@@H]1CN(C)C(=O)NC1CCCCC1	·	·	·	·	+	–
Cc1ccc(NC(=O)CSc2n[nH]c(-c3ccccn3)n2)cc1	–	–	–	–	70	9.2µM
O=C(CSc1n[nH]c(-c2ccccn2)n1)Nc1ccc(Cl)cc1	–	–	–	–	68	32µM	ARNT Alpha ctr-2=11
O=C(NCCCn1ccnc1)C(F)(F)C(F)(F)C(=O)NCCCn1ccnc1	–	–	–	–	51	–
COc1cccc(NC(=O)N[C@@H]2C=C[C@@H](CC(=O)Nc3ccccc3)O[C@H]2CO)c1	·	·	·	·	–	·
C[C@@H]1CCCCO[C@@H](CN(C)C(=O)NC2CCCCC2)[C@H](C)CN([C@H](C)CO)C(=O)c2cc(NC(=O)C3CCCCC3)ccc2O1	·	·	·	·	–	·
Cc1cccc(C(=O)Nc2nnc(-c3cccnc3)o2)c1	–	–	–	–	59	–
COc1ccc(C2/C=C\CN(C(=O)C3CC3)[C@H](Cc3ccccc3)C(=O)N2Cc2ccc(F)cc2)cc1 (some centres not stated)	–	–	–	–	–	·
CN(C)C(=O)C[C@H]1CC[C@H](NS(=O)(=O)c2ccccc2)[C@H](CO)O1	·	·	·	·	–	·
CO[C@H]1CN(C)C(=O)c2ccc(NS(=O)(=O)c3ccc(C)cc3)cc2OC[C@@H](C)N(Cc2nccs2)C[C@H]1C	·	·	·	·	–	·
O=C1c2cccc3c(N4CCCCC4)ccc(c23)C(=O)N1CCO	–	–	–	·	–	·
COc1ccc(CCN2C(=O)CSC2=Nc2ccc(C(C)C)cc2)cc1OC	–	2.9	–	–	–	·	aDG conf=–
CCCC(O)C#Cc1cnc2c(c1)C(=O)N([C@H](C)CO)C[C@H](C)[C@H](CN(C)C(=O)Nc1ccc3c(c1)OCO3)O2 (some centres not stated)	·	·	·	·	–	·
